# KDM5B inhibitor: blocks human KDM5B histone demethylase activity; KDM5B demethylase, FDH-coupled NADH fluorescence (FDH is formaldehyde dehydrogenase); Potency, µM (top dose mostly 57.7 µM), actives largely listed as inhibitors; 220,000 compounds, 2.6% hits; active = well fitted inhibition curve with a large enough effect; note: 0% is about no effect; nearly all actives have a fitted effect of over 70% in size
#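 Inhibition is measured as reduced NADH fluorescence generation from FDH coupling to formaldehyde release. Truncated KDM5BΔAP at 200 nM final acts on H3K4me3 peptide (12.5 µM in substrate mix) in pH 7.5 HEPES buffer with Tween-20, 30 min, room temperature.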
# Starred values were filed as active, the others as inactive; i = inactive. The full list was thinned out, with hits kept by preference. Potency is the fitted concentration of half-maximal effect.
SMILES,KDM5B inhibitor
COc1cc(-c2ccnc3nc(C4CCCCC4)nn23)cc(OC)c1OC,25µM*
COc1cc(OC)c(OC)cc1/C=C(/C#N)c1ccc(Cl)cc1,i
Cc1cn2nc(-c3nc(C4CCCN(C(=O)c5ccccc5F)C4)no3)cc2c(=O)[nH]1 (centres undefined),28µM*
Cc1ccc(C(CNC(=O)c2ccco2)N2CCC(C)CC2)o1 (centres undefined),i
CCC(=O)N1CCCC(n2c(C)cnc2-c2cccnc2)C1 (centres undefined),i
Cc1ccc(C2c3[nH]c4ccccc4c3CCN2C(=O)c2ccccc2Br)cc1 (centres undefined),i
COc1ccc2nc(NC(=O)c3cc(-c4ccc(C)cc4)on3)sc2c1,i
c1csc(CN2CCn3c(nnc3C3CCCNC3)C2)c1 (centres undefined),i
CCCn1cc2c3c(cccc31)CN(C(=O)COc1ccccc1)CC2,32µM*
CCC(=O)N1CCCN(CCN(C)C)c2ccccc21,i
O=C(Cc1cccc(F)c1)N1CCC2(CC1)CN(c1ncccn1)CC2CO (centres undefined),22µM*
COc1ccc(N2C(=O)C3(CCCCC3)C2C(=O)NCCCN2CCCC2=O)cc1 (centres undefined),i
CCc1cccc(CC)c1NC(=O)C(Sc1ccccc1)c1ccccc1 (centres undefined),i
CCC(CC)NC(=O)C(C)c1ccc2cc(OC)ccc2c1 (centres undefined),i
Cc1ccccc1CN1CCN(C(=O)c2sc(-c3ccc(F)cc3)nc2C)CC1,i
Cc1cc(CNC(=O)CC2C=CS(=O)(=O)C2)c2[nH]c(-c3ccccc3)c(C)c2c1 (centres undefined),28µM*
COc1ccc(-c2nn(C)c(=O)c3ccccc23)cc1NC(=O)COc1cccc(C)c1,i
Cc1c(CN2CCCC(C(=O)Nc3cccc(-c4cc5ccccc5[nH]4)c3)C2)cnn1C (centres undefined),28µM*
Cn1nccc1C(=O)NCc1ccc2c(c1)CCN2C(=O)c1ccccc1,i
Nc1nc(-c2cc3ccccc3o2)cs1,i
COc1nccnc1NC1CCN(C(=O)NCc2ccc(F)cc2)CC1,28µM*
Cc1ccc(C)c(C(=O)NCc2ccco2)c1,i
CN(C)C[C@H]1O[C@@H](CO)[C@@H](O)[C@H]1N1CCN(c2ncccn2)CC1,i
CC(C)(C)c1ccnc(N[C@H]2CO[C@H]3[C@@H]2OC[C@@H]3NS(=O)(=O)c2cccs2)n1,i
CC1CN(C(=O)COc2ccc(Cl)cc2Cl)c2ccccc2NC1=O (centres undefined),i
SMILES,KDM5B inhibitor
Cc1ccc(-c2noc([C@@H]3C[C@H](NS(=O)(=O)c4ccc(F)cc4)CN3C)n2)cc1,i
Cc1ccccc1-n1cc(CN(C)C(=O)CN2CC3(CCCC3)CC2=O)cn1,i
Cc1cc(C(=O)N2CC(Oc3cccc(-c4nc(-c5ccccc5)no4)c3)C2)n[nH]1,i
O=C(OCc1ccccc1)c1ccc2nccnc2c1,i
COC1CCC(C(=O)N2CC(CNc3ccccc3)C3(C2)CN(c2ccccc2)C3)CC1 (centres undefined),i
CC(C)c1cccc(NC(=O)CCn2ccn3nc4c(c3c2=O)CCCC4)c1,i
O=Cc1c[nH]c2cc(OCc3ccccc3)ccc12,i
Clc1ccc(CN2CCC3(CC2)CC(Cc2ccccc2)=NO3)cc1,i
COc1cc(Cl)ccc1C(=O)N(C)C1CCc2nnc(C)n2CC1 (centres undefined),i
COc1ccc(Cl)cc1-c1ccc2c(c1)C(=O)N1CCN(C(=O)CO)C[C@@H]1C(=O)N2,35µM*
OCC1CN(c2ccncn2)CC12CCN(Cc1cccc(F)c1F)CC2 (centres undefined),i
O=C1CC2(CCN(Cc3cccc4ccccc34)CC2)Oc2ccccc21,i
Cc1cc(C(=O)N2CCC3(CC2)N=C(CC(C)C)NC3=O)c(C)o1,i
COc1ccc(CN2CCC3(Cc4ccccc4CNC3=O)C2)c(OC)n1 (centres undefined),i
CNc1ncccc1C(=O)N1CC[C@@H](c2ccc3c(c2)OCO3)[C@H](O)C1,28µM*
C#CCN1CCC(C(=O)NCCN2CCCCCC2)CC1,i
C=CCNC(=O)COC(=O)c1cc(C)nc2ccccc12,i
CN(CCOc1ccccc1)CC1CCCO1 (centres undefined),i
C=C(C)COc1ccc(C(N)=O)cc1,i
O=C1NC2(CCN(Cc3ccccc3)CC2)Oc2ccccc21,i
O=C(Cc1ccc(F)cc1)NCCc1cnc[nH]1,i
CC(C)(C)OC(=O)N1CC(Nc2ccccc2O)C1,100µM*
O=c1[nH]c2ccc(-c3csc(NC4CCCC4)n3)cc2o1,i
COCC(=O)N(C1CCOCC1)C1CCN(C(=O)c2ccc(F)cc2)CC1,i
Cc1ccc2nc(CO[C@H]3CN(Cc4cnn(C)c4)C[C@H]3F)[nH]c2c1,i
CN(CC(=O)NC(=O)NCC(F)(F)F)c1ccccc1,i

# Screening data as filed in PubChem.
